Experimental findings from PubChem BioAssay (EPA / NIEHS) are described below.

Results filed as inconclusive are left out. Calls of active or inactive are those of the source. Rule for the calls, unless noted: active = hit-call score of the fitted dose curve at least 0.9, where 1 is the maximum; inactive = score below 0.9.

Test [1] is described as follows: ATG_TAL_CIS: Attagene CIS-FACTORIAL HepG2 Assay for human TAL Basal Promoter (AID 2282966).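 Note: background control endpoint measuring basal TAL promoter reporter mRNA not a specific factor.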 The note with it: HepG2 Attagene cis-factorial TAL promoter reporter; actives raise or lower the signal. In outline: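 Basal-promoter background-control endpoint from a multiplexed HepG2 reporter panel. Cells were exposed 24 h, then reporter mRNA was read by RT-PCR/CE fluorescence and fitted in both directions relative to DMSO.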

The nature of test [2]: ATG_TGFb_CIS: Attagene CIS-FACTORIAL HepG2 Assay for human Transforming Growth Factor (TGF) (AID 2282967). The note with it: HepG2 Attagene CIS TGFb reporter, mRNA transcription; actives raise or lower the signal. The gist of the method:
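Transient MRTU transfection of HepG2 (FuGene 6). Dose 24 h. TriZol RNA, oligo(dT) RT, PCR, 6-FAM primer extension, HpaI cut, CE. Bidirectional fit, DMSO = baseline.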

The nature of test [3]: ATG_VDRE_CIS: Attagene CIS-FACTORIAL HepG2 Assay for human Vitamin D Receptor Element (VDRE) (AID 2282968). The settings on record: HepG2 VDRE cis-reporter transcription, actives raise or lower the signal. The gist of the method: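 Compounds were applied for 24 h to HepG2 cells transfected with promoter-regulated reporter units. Total RNA was reverse-transcribed, and reporter amplicons were fluorescently labelled and sized by capillary electrophoresis.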

The target of test [4] is Estrogen-related receptor gamma (Homo sapiens) (UniProt P62508). The test can be described thus: ATG_ERRg_TRANS: Attagene TRANS-FACTORIAL HepG2 Assay for human Estrogen-Related Receptor gamma (ERRg) (AID 2282977; active = hit-call score of the fitted dose curve at least 0.9, where 1 is the maximum;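 note: hits increase reporter signal over DMSO so potencies reflect activators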). The note with it: HepG2 Attagene TRANS reporter, ERRg transactivation. In outline:
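Exogenous NR-Gal4 chimera activity measured as reporter transcript induction after 24 h in transiently transfected HepG2 cells. RNA reverse-transcribed, PCR-amplified, 6-FAM-labelled and resolved by capillary electrophoresis; increase over DMSO baseline.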

Test [5] addresses Oxysterols receptor LXR-beta (Homo sapiens) (UniProt P55055). The test can be described thus: ATG_LXRb_TRANS: Attagene TRANS-FACTORIAL HepG2 Assay for human Liver X Receptor beta (LXRb) (AID 2282981; active = hit-call score of the fitted dose curve at least 0.9, where 1 is the maximum). The settings on record: HepG2 Attagene TRANS GAL4-LXRb reporter, mRNA. The gist of the method: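 Multiplexed reporter assay, HepG2, 24 h dosing. Fluorescence of labelled RT-PCR products after capillary electrophoresis gives transcript level; positive fitting direction relative to DMSO.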

Test [6] has as its target Hepatocyte nuclear factor 4-alpha (Homo sapiens) (UniProt P41235). The test is described as follows: ATG_HNF4a_TRANS: Attagene TRANS-FACTORIAL HepG2 Assay for human Hepatocyte Nuclear Factor 4 alpha (HNF4a) (AID 2282982; active = hit-call score of the fitted dose curve at least 0.9, where 1 is the maximum). The note with it: HepG2 HNF4a transactivation reporter, mRNA readout. In outline: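 Endpoint reflects transcriptional activation of a GAL4-UAS reporter by an HNF4a-GAL4 chimera in transfected HepG2 cells, 24 h post-dosing. Fluorescence from RT-PCR products separated by capillary electrophoresis; DMSO baseline.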

Test [7] in a line: ATG_M_06_TRANS: Attagene TRANS-FACTORIAL HepG2 Assay for M06 Transcription Factor (Internal Marker) (AID 2282983; active = hit-call score of the fitted dose curve at least 0.9, where 1 is the maximum). The settings on record: HepG2 Attagene TRANS M06 internal marker reporter. The gist of the method: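 mRNA levels of a reporter transcript, quantified as FAM fluorescence on capillary electrophoresis, served as readout. HepG2 cells expressing exogenous GAL4-chimera reporter constructs were exposed for 24 h. Gain of signal over DMSO was evaluated.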

The nature of test [8]: ATG_M_32_TRANS: Attagene TRANS-FACTORIAL HepG2 Assay for M32 Transcription Factor (Internal Marker) (AID 2282984; active = hit-call score of the fitted dose curve at least 0.9, where 1 is the maximum). The settings on record: HepG2 Attagene TRANS M32 internal marker reporter. In outline: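 Internal-marker readout from a multiplexed transcription reporter panel. HepG2 cells were transfected with GAL4-UAS reporter units, treated 24 hours, and reporter transcript levels determined by fluorescence after RT-PCR and capillary separation.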

In test [9] the target is Nuclear receptor subfamily 4 group A member 2 (Homo sapiens) (UniProt P43354). The test can be described thus: ATG_NURR1_TRANS: Attagene TRANS-FACTORIAL HepG2 Assay for human Nuclear Receptor Related Protein 1 (NURR1) (AID 2282985; active = hit-call score of the fitted dose curve at least 0.9, where 1 is the maximum). The note with it: HepG2 Attagene TRANS reporter, mRNA readout. In outline:
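Endpoint: reporter mRNA increase relative to DMSO. HepG2 cells transfected with reporter units, treated 24 h; RNA processed by RT-PCR, labelling, HpaI digestion and capillary electrophoresis.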

For test [10], the target named is Transcriptional activator Myb (Homo sapiens) (UniProt P10242). The test is described as follows: ATG_Myb_CIS: Attagene CIS-FACTORIAL HepG2 Assay for human Myeloblastosis (Myb) Proto-Oncogene Transcription Factor (AID 2282986). The settings on record: HepG2 Attagene CIS-FACTORIAL Myb reporter transcription; actives raise or lower the signal. The gist of the method:
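Endogenous transcription factor activity at a Myb-responsive cis element is reported in human liver HepG2 cells after 24 h chemical treatment. Reporter mRNA is detected by RT-PCR and capillary electrophoresis fluorescence, with DMSO as baseline.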

Test [11] is described as follows: ATG_M_19_TRANS: Attagene TRANS-FACTORIAL HepG2 Assay for M19 Transcription Factor (Internal Marker) (AID 2282974; active = hit-call score of the fitted dose curve at least 0.9, where 1 is the maximum). The settings on record: HepG2 Attagene TRANS-FACTORIAL M19 internal marker reporter. In outline:
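After transfection of HepG2 with GAL4-UAS-driven reporter constructs, cells are dosed for 24 h. Total RNA is reverse-transcribed, reporter sequences PCR-amplified and labelled, then HpaI-digested and sized by capillary electrophoresis.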

Test [12] in a line: ATG_GAL4_TRANS: Attagene TRANS-FACTORIAL HepG2 Assay for GAL4 (Internal Marker) (AID 2282976; active = hit-call score of the fitted dose curve at least 0.9, where 1 is the maximum). The note with it: HepG2 Attagene TRANS GAL4 internal marker reporter. The gist of the method:
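Background-control readout: GAL4-UAS reporter transcript in transiently transfected HepG2 cells after 24 h compound exposure. Measured by RT-PCR, 6-FAM primer extension, HpaI digest and capillary electrophoresis; gain-of-signal fit versus DMSO.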

Test [13] deals with Nuclear respiratory factor 1 (Homo sapiens) (UniProt Q16656). The test is described as follows: ATG_NRF1_CIS: Attagene CIS-FACTORIAL HepG2 Assay for human Nuclear Respiratory Factor 1 (NRF1) Orphan Gene (AID 2282987). The settings on record: HepG2 NRF1 cis-element reporter, Attagene multiplex; actives raise or lower the signal. In outline: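 Human hepatoma HepG2 cells carrying transfected promoter-regulated reporter units were incubated with test chemicals for 24 h. Reporter transcripts were measured by RT-PCR plus capillary electrophoresis, and endpoints derived by bidirectional fitting with DMSO as baseline.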

The target of test [14] is X-box-binding protein 1 (Homo sapiens) (UniProt P17861). The test can be described thus: ATG_Xbp1_CIS: Attagene CIS-FACTORIAL HepG2 Assay for human X-box Binding Protein 1 (XBP1) (AID 2282972). The note with it: HepG2 XBP1 cis-element reporter, Attagene multiplex; actives raise or lower the signal. The gist of the method: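 Multiplexed cis-reporter readout in transfected HepG2 liver cells. Exposure lasted 24 hours. Activity in either direction was fitted against DMSO as negative control and baseline.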

Test [15] has as its target Bile acid receptor (Homo sapiens) (UniProt Q96RI1). The test is described as follows: ATG_FXR_TRANS: Attagene TRANS-FACTORIAL HepG2 Assay for Farnesoid X Receptor (FXR) (AID 2282979; active = hit-call score of the fitted dose curve at least 0.9, where 1 is the maximum;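 note: hits raise reporter mRNA above DMSO so AC50 marks FXR activation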). The settings on record: HepG2 Attagene TRANS FXR-GAL4 reporter transcription. In outline:
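HepG2 cells were transiently transfected with GAL4-UAS reporters driven by chimeric NR-Gal4 proteins and dosed for 24 h. Reporter mRNA was quantified by RT-PCR, fluorescent labelling, HpaI digestion and capillary electrophoresis, with gain of signal scored versus DMSO.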

Test [16] concerns the target Nuclear receptor subfamily 1 group I member 3 (Homo sapiens) (UniProt Q14994). The test is described as follows: ATG_CAR_TRANS: Attagene TRANS-FACTORIAL HepG2 Assay for human Constitutive Androstane Receptor (CAR) (AID 2282969; active = hit-call score of the fitted dose curve at least 0.9, where 1 is the maximum;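 note: activators raise reporter mRNA above DMSO so AC50 marks induction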). The note with it: HepG2 Attagene TRANS-FACTORIAL CAR reporter. The gist of the method: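 Transiently transfected HepG2, multiplex TRANS reporters (CAR-Gal4 chimera driving GAL4-UAS reporter). 24 h dosing. Readout: reporter transcript by RT-PCR + capillary electrophoresis, fluorescence intensity; positive direction vs DMSO.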

In test [17] the target is Estrogen receptor (Homo sapiens) (UniProt P03372). The test can be described thus: ATG_ERa_TRANS: Attagene TRANS-FACTORIAL HepG2 Assay for human Estrogen Receptor alpha (ERa) (AID 2282970; active = hit-call score of the fitted dose curve at least 0.9, where 1 is the maximum). The note with it: HepG2 Attagene TRANS ERa GAL4 reporter, mRNA. The gist of the method: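 Gal4-fusion ERa transactivation, measured as reporter transcript level in transiently transfected HepG2 cells. Exposure 24 h; RT-PCR plus capillary electrophoresis with fluorescence detection.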

Test [18] deals with Glucocorticoid receptor (Homo sapiens) (UniProt P04150). The test can be described thus: ATG_GR_TRANS: Attagene TRANS-FACTORIAL HepG2 Assay for human Glucocorticoid Receptor (GR) (AID 2282978; active = hit-call score of the fitted dose curve at least 0.9, where 1 is the maximum;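 note: activators score as hits since higher reporter transcript over DMSO is fitted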). The note with it: HepG2 Attagene TRANS GR reporter, mRNA transcription. The gist of the method: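 Multiplexed TRANS reporter system, HepG2; 24 h exposure; RNA → oligo(dT) RT → reporter-specific PCR → 6-FAM primer extension → HpaI cut → CE fluorescence. Gain-of-signal vs DMSO.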

For test [19], the target named is Steroid hormone receptor ERR1 (Homo sapiens) (UniProt P11474). The test can be described thus: ATG_ERRa_TRANS: Attagene TRANS-FACTORIAL HepG2 Assay for human Estrogen-Related Receptor alpha (ERRa) (AID 2282971; active = hit-call score of the fitted dose curve at least 0.9, where 1 is the maximum). The note with it: HepG2 Attagene TRANS reporter, ERRa transactivation. The gist of the method:
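HepG2 cells transiently transfected with GAL4-UAS reporter units and chimeric NR-Gal4 constructs; after 24 hour compound incubation, reporter mRNA quantified by RT-PCR, fluorescent labelling and capillary electrophoresis, gain of signal versus DMSO.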

Test [20] concerns the target Oxysterols receptor LXR-alpha (Homo sapiens) (UniProt Q13133). The test can be described thus: ATG_LXRa_TRANS: Attagene TRANS-FACTORIAL HepG2 Assay for human Liver X Receptor alpha (LXRa) (AID 2282980; active = hit-call score of the fitted dose curve at least 0.9, where 1 is the maximum). The note with it: HepG2 Attagene TRANS reporter, LXRa transactivation. The gist of the method: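 HepG2 cells transiently transfected with GAL4-UAS reporter units for chimeric NR-Gal4 proteins, exposed to chemicals for 24 h. Reporter mRNA quantified by RT-PCR and capillary electrophoresis; gain of signal fitted relative to DMSO.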

Oxysterols receptor LXR-beta (Homo sapiens), sequence (P55055 whole entry, looked up, the tested form may be a part): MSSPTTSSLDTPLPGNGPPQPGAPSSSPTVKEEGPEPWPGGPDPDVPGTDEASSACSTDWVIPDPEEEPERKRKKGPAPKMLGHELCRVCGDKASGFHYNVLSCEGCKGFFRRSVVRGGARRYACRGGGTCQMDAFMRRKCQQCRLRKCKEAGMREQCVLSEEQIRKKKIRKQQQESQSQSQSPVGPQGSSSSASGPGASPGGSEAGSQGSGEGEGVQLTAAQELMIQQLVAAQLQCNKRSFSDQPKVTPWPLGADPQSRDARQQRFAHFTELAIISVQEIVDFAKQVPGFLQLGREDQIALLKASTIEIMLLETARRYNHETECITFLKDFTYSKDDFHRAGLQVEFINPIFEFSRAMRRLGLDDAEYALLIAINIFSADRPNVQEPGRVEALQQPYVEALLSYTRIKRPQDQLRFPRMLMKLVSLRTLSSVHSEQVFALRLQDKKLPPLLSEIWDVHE
X-box-binding protein 1 (Homo sapiens), sequence (P17861 whole entry, looked up): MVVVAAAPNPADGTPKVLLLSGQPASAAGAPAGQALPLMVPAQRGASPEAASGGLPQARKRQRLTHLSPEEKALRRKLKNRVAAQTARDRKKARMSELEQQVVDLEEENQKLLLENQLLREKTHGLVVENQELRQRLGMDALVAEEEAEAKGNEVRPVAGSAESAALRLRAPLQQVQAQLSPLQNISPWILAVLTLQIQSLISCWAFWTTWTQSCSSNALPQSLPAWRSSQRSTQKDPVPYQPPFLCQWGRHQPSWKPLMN
Hepatocyte nuclear factor 4-alpha (Homo sapiens), sequence (P41235 whole entry, looked up, the tested form may be a part): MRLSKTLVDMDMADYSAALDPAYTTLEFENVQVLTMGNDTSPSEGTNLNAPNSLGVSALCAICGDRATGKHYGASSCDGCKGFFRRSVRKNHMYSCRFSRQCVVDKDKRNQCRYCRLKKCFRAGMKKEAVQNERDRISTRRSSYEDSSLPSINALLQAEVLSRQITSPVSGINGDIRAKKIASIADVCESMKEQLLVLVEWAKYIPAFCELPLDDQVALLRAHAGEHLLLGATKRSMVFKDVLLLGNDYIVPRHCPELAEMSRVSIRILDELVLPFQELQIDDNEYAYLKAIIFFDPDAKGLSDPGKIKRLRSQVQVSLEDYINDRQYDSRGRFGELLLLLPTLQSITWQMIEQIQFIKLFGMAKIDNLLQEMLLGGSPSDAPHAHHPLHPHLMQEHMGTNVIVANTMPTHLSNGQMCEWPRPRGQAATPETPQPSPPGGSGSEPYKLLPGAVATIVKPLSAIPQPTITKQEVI
Transcriptional activator Myb (Homo sapiens), sequence (P10242 whole entry, looked up): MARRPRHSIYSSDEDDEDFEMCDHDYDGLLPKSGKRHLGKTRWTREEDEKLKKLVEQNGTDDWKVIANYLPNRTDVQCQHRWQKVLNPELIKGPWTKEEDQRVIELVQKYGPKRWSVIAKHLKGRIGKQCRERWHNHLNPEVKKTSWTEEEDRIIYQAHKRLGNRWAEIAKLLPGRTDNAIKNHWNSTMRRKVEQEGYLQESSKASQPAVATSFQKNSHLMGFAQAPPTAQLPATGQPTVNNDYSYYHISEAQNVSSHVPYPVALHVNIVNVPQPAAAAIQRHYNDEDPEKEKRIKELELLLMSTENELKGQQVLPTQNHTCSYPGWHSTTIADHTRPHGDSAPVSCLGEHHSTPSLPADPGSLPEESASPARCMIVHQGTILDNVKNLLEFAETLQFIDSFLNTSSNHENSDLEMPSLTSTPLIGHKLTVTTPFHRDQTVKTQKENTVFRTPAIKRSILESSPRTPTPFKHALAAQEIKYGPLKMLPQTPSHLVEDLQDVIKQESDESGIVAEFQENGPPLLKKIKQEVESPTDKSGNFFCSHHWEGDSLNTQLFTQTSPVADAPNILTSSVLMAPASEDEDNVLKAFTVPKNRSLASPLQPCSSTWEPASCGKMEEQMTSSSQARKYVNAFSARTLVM
Nuclear respiratory factor 1 (Homo sapiens), sequence (Q16656 whole entry, looked up): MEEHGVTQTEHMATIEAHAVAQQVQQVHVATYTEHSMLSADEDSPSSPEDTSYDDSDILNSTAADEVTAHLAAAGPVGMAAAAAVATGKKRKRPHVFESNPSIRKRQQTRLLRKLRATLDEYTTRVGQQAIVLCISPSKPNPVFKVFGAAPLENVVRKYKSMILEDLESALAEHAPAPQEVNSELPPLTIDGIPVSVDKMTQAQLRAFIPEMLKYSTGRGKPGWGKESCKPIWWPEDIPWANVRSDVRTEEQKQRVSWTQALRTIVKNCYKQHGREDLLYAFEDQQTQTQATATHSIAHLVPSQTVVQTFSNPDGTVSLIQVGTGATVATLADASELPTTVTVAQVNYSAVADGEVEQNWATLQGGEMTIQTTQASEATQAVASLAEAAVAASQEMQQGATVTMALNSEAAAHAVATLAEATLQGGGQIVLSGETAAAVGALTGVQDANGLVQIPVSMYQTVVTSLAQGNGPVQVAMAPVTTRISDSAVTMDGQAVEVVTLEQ
Oxysterols receptor LXR-alpha (Homo sapiens), sequence (Q13133 whole entry, looked up, the tested form may be a part): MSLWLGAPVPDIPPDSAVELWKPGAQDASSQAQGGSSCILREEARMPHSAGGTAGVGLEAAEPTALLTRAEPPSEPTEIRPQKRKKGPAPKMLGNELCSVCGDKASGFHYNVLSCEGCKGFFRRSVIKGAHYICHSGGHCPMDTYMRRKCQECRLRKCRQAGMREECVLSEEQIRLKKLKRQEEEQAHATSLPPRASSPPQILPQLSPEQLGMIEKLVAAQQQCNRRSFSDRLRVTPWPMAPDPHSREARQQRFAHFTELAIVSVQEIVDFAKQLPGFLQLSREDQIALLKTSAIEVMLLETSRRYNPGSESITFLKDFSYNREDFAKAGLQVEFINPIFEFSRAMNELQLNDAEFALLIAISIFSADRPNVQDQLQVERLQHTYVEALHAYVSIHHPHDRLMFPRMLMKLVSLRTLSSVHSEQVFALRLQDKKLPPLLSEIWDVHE
Nuclear receptor subfamily 4 group A member 2 (Homo sapiens), sequence (P43354 whole entry, looked up): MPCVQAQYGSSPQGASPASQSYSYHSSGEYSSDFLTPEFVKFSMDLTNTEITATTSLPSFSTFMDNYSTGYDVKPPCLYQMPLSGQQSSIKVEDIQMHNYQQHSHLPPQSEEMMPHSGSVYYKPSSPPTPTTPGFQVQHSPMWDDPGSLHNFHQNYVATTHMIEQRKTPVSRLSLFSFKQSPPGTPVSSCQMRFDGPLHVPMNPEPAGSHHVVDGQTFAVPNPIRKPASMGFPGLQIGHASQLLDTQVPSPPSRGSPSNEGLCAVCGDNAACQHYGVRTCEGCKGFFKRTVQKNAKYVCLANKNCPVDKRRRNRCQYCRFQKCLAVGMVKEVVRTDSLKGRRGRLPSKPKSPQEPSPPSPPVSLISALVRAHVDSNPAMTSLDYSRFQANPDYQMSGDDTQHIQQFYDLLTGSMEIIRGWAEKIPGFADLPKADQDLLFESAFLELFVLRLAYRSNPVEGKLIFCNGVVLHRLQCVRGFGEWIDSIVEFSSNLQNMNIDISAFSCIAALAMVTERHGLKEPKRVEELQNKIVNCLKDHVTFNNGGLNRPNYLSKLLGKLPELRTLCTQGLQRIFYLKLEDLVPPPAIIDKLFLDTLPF
Estrogen receptor (Homo sapiens), sequence (P03372 whole entry, looked up, the tested form may be a part): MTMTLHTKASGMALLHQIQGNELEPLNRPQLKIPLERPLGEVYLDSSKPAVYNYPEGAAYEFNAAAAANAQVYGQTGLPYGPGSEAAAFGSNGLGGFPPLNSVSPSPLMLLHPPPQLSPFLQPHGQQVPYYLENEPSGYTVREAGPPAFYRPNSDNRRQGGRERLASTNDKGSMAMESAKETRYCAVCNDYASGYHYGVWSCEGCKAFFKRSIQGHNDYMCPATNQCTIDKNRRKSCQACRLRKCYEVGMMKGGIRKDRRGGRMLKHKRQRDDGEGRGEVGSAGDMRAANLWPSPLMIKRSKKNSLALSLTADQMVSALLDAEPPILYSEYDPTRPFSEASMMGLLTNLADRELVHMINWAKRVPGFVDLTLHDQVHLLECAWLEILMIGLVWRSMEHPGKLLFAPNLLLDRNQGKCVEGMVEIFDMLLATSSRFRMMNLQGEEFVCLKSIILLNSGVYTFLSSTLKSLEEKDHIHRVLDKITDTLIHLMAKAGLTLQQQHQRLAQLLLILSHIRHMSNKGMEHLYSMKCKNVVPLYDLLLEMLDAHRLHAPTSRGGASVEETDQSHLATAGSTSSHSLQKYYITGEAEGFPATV
Nuclear receptor subfamily 1 group I member 3 (Homo sapiens), sequence (Q14994 whole entry, looked up, the tested form may be a part): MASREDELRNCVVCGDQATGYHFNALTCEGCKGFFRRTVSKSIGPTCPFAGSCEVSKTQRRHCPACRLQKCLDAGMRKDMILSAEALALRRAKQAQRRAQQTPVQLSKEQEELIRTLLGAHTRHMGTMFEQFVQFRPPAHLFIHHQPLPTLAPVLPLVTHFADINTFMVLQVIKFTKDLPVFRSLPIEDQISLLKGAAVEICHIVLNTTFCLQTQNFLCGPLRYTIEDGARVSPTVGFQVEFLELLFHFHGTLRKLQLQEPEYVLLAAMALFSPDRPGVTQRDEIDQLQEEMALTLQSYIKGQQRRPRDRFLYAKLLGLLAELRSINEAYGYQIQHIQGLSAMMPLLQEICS
Bile acid receptor (Homo sapiens), sequence (Q96RI1 whole entry, looked up, the tested form may be a part): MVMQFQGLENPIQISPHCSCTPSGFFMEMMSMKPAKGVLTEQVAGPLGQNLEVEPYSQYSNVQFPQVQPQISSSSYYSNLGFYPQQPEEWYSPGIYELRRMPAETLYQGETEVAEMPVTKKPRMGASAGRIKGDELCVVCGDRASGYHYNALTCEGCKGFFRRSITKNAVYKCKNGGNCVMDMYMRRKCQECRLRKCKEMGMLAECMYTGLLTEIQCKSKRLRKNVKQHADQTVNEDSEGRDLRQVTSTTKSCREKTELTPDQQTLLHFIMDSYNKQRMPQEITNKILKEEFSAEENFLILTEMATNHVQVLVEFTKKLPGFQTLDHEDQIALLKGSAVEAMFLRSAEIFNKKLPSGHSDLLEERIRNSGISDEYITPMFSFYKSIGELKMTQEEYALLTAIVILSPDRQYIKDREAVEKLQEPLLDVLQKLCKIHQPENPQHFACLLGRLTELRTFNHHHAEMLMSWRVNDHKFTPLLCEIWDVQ

In the case of `COC(=O)/C=C/C(C)=C\C=C\C(C)=C\C=C\C=C(C)\C=C\C=C(C)\C=C\C(=O)O`, the compound was classed as inactive in test [1], in test [2], in test [3], in test [4], in [5] and in [6]. The outcome in test [7], in [8], in test [9] and in test [10] was inactive.

Consider `OCCN(CCO)c1ccccc1`, for which the outcome in test [1], in test [2], in [3], in test [11], in [12] and in test [5] was inactive. Moreover, the call in test [7], in test [10] and in [13] was inactive.

Regarding `CC(C)=CC1CC(C)CCO1` (stereo not drawn), the outcome in [1], in test [2], in test [3], in [14], in test [6] and in [7] was inactive. The compound was called inactive in [10] and in [13].

Regarding `O=C1OC(=O)c2cc(Oc3ccc4c(c3)C(=O)OC4=O)ccc21`, the call in [1], in [2], in test [3], in test [14], in test [15] and in test [5] was inactive. Further, the compound was called inactive in [6], in [7], in [10] and in test [13].

`C=C1[C@H]2CC[C@@H]3[C@H]2C(C)(C)CCC[C@]13C`: the call in test [1], in test [2], in test [16], in test [14], in test [11] and in [18] was inactive. For the same compound, the compound was called inactive in test [15], in test [6], in [7], in [9], in test [10] and in [13]. The AC50 in [17] is 18.9 µM (active).

Turning to `Cc1ccc(N/N=c2\c(=O)cc/c(=N/Nc3ccc(S(=O)(=O)O)cc3)c2=O)c(C)c1`, the result in [1], in [2], in test [16], in test [19], in [14] and in test [4] was inactive. The call in [20], in [7], in test [8], in test [10] and in test [13] was inactive. Also, the AC50 in test [17] was 100 µM (active).

For `CCCCCCCCCCCCCCCC[n+]1ccccc1`, the compound was called inactive in test [1], in test [14], in test [20], in [5], in test [7] and in test [8]. Also, in test [10], the call was inactive. In addition, the AC50 in test [2] is 45.8 µM (active); in [3] it was 3.87 µM (active); in test [6] it was 19.8 µM (active); in [13], 14.7 µM (active).

Usually AC50 stands for the concentration giving half of the maximal activity seen.
